# Source: PubChem BioAssay (EPA / NIEHS)
# Several values for one entry are separate records, joined by “and”; a condition that tells them apart may be missing. Equal entries are not always repeated. Where a structure was tested more than once in an assay, its records may differ in their call. Activity calls are given as the source filed them. How the source made its calls: active means hit-call score of the fitted dose curve at least 0.9, where 1 is the maximum; inconclusive means response in the unintended direction; inactive means score below 0.9.
# System: rat Monoamine Oxidase, MAO-A, Central (MAOAC), gene 29253
# Assay: NVS_ENZ_rMAOAC: NovaScreen (NVS) Enzymatic Assay for rat Monoamine Oxidase, MAO-A, Central (MAOAC) (AID 2283243);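 further: potency refers to inhibition seen as signal drop below DMSO baseline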
# Experimental: NVS_ENZ_rMAOAC is a biochemical, single-readout assay that uses extracted gene-proteins from Rat brain in a tissue-based cell-free assay. Measurements were taken 1.5 hours after chemical dosing in a 96-well plate.NVS_ENZ_rMAOAC is one of one assay component(s) measured or calculated from the NVS_ENZ_rMAOAC assay. It is designed to make measurements of enzyme activity, a form of enzyme reporter, as detected with scintillation counting signals by Lysate-based radiodetection technology.Data from the assay component NVS_ENZ_rMAOAC was analyzed into 1 assay endpoint. This assay endpoint, NVS_ENZ_rMAOAC, was analyzed in the positive analysis fitting direction relative to DMSO as the negative control and baseline of activity. Using a type of enzyme reporter, loss-of-signal activity can be used to understand changes in the enzymatic activity as they relate to the gene Maoa. Furthermore, this assay endpoint can be referred to as a primary readout, because this assay has produced multiple assay endpoints where this one serves a enzymatic activity function. To generalize the intended target to other relatable targets, this assay endpoint is annotated to the oxidoreductase intended target family, where the subfamily is monoamine oxidase.
# Binding assays used specific radioligands (tritiated, iodinated) with non-radioactive competitive displacement ligands in agonist or antagonist protocols (as indicated) and various reference compounds and inhibitors to titrate specific binding to receptors and transporters. Most enzyme assays (CYPs, kinases, phosphatases, proteases, HDACs) used recombinant protein and specific substrates (fluorescence mostly, some colorimetric and radioactive) and inhibitors, followed by a biochemical separation of substrate and product. All assays for the biochemical HTS were initially run in duplicate at a single concentration (10 uM for CYP450 assays and 25 uM for all others). […] Each assay was run with positive and negative controls, and concurrent controls on every plate. The follow-up (secondary) screen tested active chemical-pairs in concentration series, as well as a few additional assays not tested in the primary screen, some selected negative inactives, and several cases re-run in the concentration series for confirmatory purposes.
SMILES,AC50,outcome
Cc1ccc(-c2c(Cl)nc(C#N)n2S(=O)(=O)N(C)C)cc1,4.79 µM (active),–
CC1=C(C(=O)Nc2ccccc2)SCCO1,17.5 µM (active),–
COc1nc(C)nc(NC(=O)NS(=O)(=O)c2ccccc2Cl)n1,37.7 µM (active),inactive
COC(=O)c1ccccc1C(=O)OC,–,inactive
O=C(Nc1ccccc1)Nc1ccnc(Cl)c1,25 µM (active),–
CC1COC(Cn2cncn2)(c2ccc(Oc3ccc(Cl)cc3)cc2Cl)O1 (configuration not stated),1.8 µM (active),–
CON(C)C(=O)Nc1ccc(Cl)c(Cl)c1,20.5 µM (active) [middle of 4 runs],–
Oc1ccccc1-c1ccccc1,25 µM (active),–
CCNc1nc(Cl)nc(NC(C)C)n1,25 µM (active) and 8.22 µM (active),inactive
Fc1ccc(Oc2ccnc3cc(Cl)cc(Cl)c23)cc1,–,inactive
